# Laboratory results from the supplement of paper PMC6992640.
# Test system: UCD52 (cells of a triple-negative basal-like breast cancer xenograft)
# Assay: cell viability of combination (% of vehicle); higher = less cytotoxic
# Settings: 1 µM; 72 h; partner dose: 10 nM
# Protocol: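 PDX cells were treated for 72 h with each drug at 1 µM plus afatinib (10 nM; 1 µM for WHIM30). Luciferase viability is expressed as percent of vehicle.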
row,Structure (SMILES),cell viability of combination
1,COc1cc(C(=O)NS(=O)(=O)c2ccccc2C)ccc1Cc1cn(C)c2ccc(NC(=O)OC3CCCC3)cc12 [Zafirlukast] + CN(C)C/C=C/C(=O)Nc1cc2c(Nc3ccc(F)c(Cl)c3)ncnc2cc1O[C@H]1CCOC1 [Afatinib],71.6
2,CNC1CCC(c2ccc(Cl)c(Cl)c2)c2ccccc21.Cl (stereo not given) [Sertraline HCl] + CN(C)C/C=C/C(=O)Nc1cc2c(Nc3ccc(F)c(Cl)c3)ncnc2cc1O[C@H]1CCOC1 [Afatinib],56.4
3,CC(C)COc1ccc(CNC(=O)N(Cc2ccc(F)cc2)C2CCN(C)CC2)cc1 [Pimavanserin] + CN(C)C/C=C/C(=O)Nc1cc2c(Nc3ccc(F)c(Cl)c3)ncnc2cc1O[C@H]1CCOC1 [Afatinib],65.2
4,COC1=C(OC)C(=O)C(CCCCCCCCCCO)=C(C)C1=O [Idebenone] + CN(C)C/C=C/C(=O)Nc1cc2c(Nc3ccc(F)c(Cl)c3)ncnc2cc1O[C@H]1CCOC1 [Afatinib],62.7
5,Oc1c(Cl)cc(Cl)c2cccnc12 [Chloroxine] + CN(C)C/C=C/C(=O)Nc1cc2c(Nc3ccc(F)c(Cl)c3)ncnc2cc1O[C@H]1CCOC1 [Afatinib],75.4
6,O=C(NC1CCN(CCCCC2(C(=O)NCC(F)(F)F)c3ccccc3-c3ccccc32)CC1)c1ccccc1-c1ccc(C(F)(F)F)cc1 [Lomitapide] + CN(C)C/C=C/C(=O)Nc1cc2c(Nc3ccc(F)c(Cl)c3)ncnc2cc1O[C@H]1CCOC1 [Afatinib],43.9
7,Cc1ccc(-n2[nH]c(C)c(NN=C3C=CC=C(c4cccc(C(=O)O)c4)C3=O)c2=O)cc1C [Eltrombopag] + CN(C)C/C=C/C(=O)Nc1cc2c(Nc3ccc(F)c(Cl)c3)ncnc2cc1O[C@H]1CCOC1 [Afatinib],77.1
8,CNC(=O)c1cc(Oc2ccc(NC(=O)Nc3ccc(Cl)c(C(F)(F)F)c3)c(F)c2)ccn1 [Regorafenib] + CN(C)C/C=C/C(=O)Nc1cc2c(Nc3ccc(F)c(Cl)c3)ncnc2cc1O[C@H]1CCOC1 [Afatinib],55.9
9,COc1cc(C(=O)O)ccc1NC(=O)C1NC(CC(C)(C)C)C(C#N)(c2ccc(Cl)cc2F)C1c1cccc(Cl)c1F (stereo not given) + CN(C)C/C=C/C(=O)Nc1cc2c(Nc3ccc(F)c(Cl)c3)ncnc2cc1O[C@H]1CCOC1 [Afatinib],60.4
10,CC[C@H](C)[C@H]1O[C@]2(CC[C@@H]1C)C[C@@H]1C[C@@H](C/C=C(\C)[C@@H](O[C@H]3C[C@H](OC)[C@@H](O[C@H]4C[C@H](OC)[C@@H](O)[C@H](C)O4)[C@H](C)O3)[C@@H](C)/C=C/C=C3\CO[C@@H]4[C@H](O)C(C)=C[C@@H](C(=O)O1)[C@]34O)O2 [Ivermectin] + CN(C)C/C=C/C(=O)Nc1cc2c(Nc3ccc(F)c(Cl)c3)ncnc2cc1O[C@H]1CCOC1 [Afatinib],45.8
11,COc1cc2c(Nc3ccc(Br)cc3F)ncnc2cc1OCC1CCN(C)CC1 [Vandetanib (ZD6474)] + CN(C)C/C=C/C(=O)Nc1cc2c(Nc3ccc(F)c(Cl)c3)ncnc2cc1O[C@H]1CCOC1 [Afatinib],36.2
12,O=C1C=CC=CC1=C1NC(=C2C=CC=CC2=O)N(c2ccc(C(=O)O)cc2)N1 [Deferasirox] + CN(C)C/C=C/C(=O)Nc1cc2c(Nc3ccc(F)c(Cl)c3)ncnc2cc1O[C@H]1CCOC1 [Afatinib],68.2
13,COC(=O)NC(C(=O)NC(Cc1ccccc1)C(O)CN(Cc1ccc(-c2ccccn2)cc1)NC(=O)C(NC(=O)OC)C(C)(C)C)C(C)(C)C (stereo not given) [Atazanavir] + CN(C)C/C=C/C(=O)Nc1cc2c(Nc3ccc(F)c(Cl)c3)ncnc2cc1O[C@H]1CCOC1 [Afatinib],56.9
14,CNCCC(Oc1ccc(C(F)(F)F)cc1)c1ccccc1.Cl (stereo not given) [Fluoxetine HCl] + CN(C)C/C=C/C(=O)Nc1cc2c(Nc3ccc(F)c(Cl)c3)ncnc2cc1O[C@H]1CCOC1 [Afatinib],59.1
15,COc1cc2nccc(Oc3ccc(NC(=O)Nc4cc(C)on4)c(Cl)c3)c2cc1OC [Tivozanib (AV-951)] + CN(C)C/C=C/C(=O)Nc1cc2c(Nc3ccc(F)c(Cl)c3)ncnc2cc1O[C@H]1CCOC1 [Afatinib],40.2
16,COc1cc(Nc2c(C#N)cnc3cc(OCCCN4CCN(C)CC4)c(OC)cc23)c(Cl)cc1Cl [Bosutinib (SKI-606)] + CN(C)C/C=C/C(=O)Nc1cc2c(Nc3ccc(F)c(Cl)c3)ncnc2cc1O[C@H]1CCOC1 [Afatinib],25.9
17,Clc1ccc(COC(Cn2ccnc2)c2ccc(Cl)cc2Cl)cc1.O=[N+]([O-])O (stereo not given) [Econazole nitrate] + CN(C)C/C=C/C(=O)Nc1cc2c(Nc3ccc(F)c(Cl)c3)ncnc2cc1O[C@H]1CCOC1 [Afatinib],62.2
18,CC(C)(C)Cn1c(N)nc2ccc(-c3[nH]c(C(C)(C)C)nc3-c3ccc(F)cc3)nc21.CS(=O)(=O)O.CS(=O)(=O)O + CN(C)C/C=C/C(=O)Nc1cc2c(Nc3ccc(F)c(Cl)c3)ncnc2cc1O[C@H]1CCOC1 [Afatinib],30.3
19,CN(C)CC=CC(=O)Nc1cc2c(Nc3ccc(F)c(Cl)c3)ncnc2cc1OC1CCOC1 (stereo not given) [Afatinib (BIBW2992)] + CN(C)C/C=C/C(=O)Nc1cc2c(Nc3ccc(F)c(Cl)c3)ncnc2cc1O[C@H]1CCOC1 [Afatinib],21.3
20,CCN1CCN(Cc2ccc(Nc3ncc(F)c(-c4cc(F)c5nc(C)n(C(C)C)c5c4)n3)nc2)CC1.CS(=O)(=O)O + CN(C)C/C=C/C(=O)Nc1cc2c(Nc3ccc(F)c(Cl)c3)ncnc2cc1O[C@H]1CCOC1 [Afatinib],40.5

row,Structure (SMILES),cell viability of combination
1,CC[C@@]1(O)C(=O)OCc2c1cc1n(c2=O)Cc2cc3c(CN(C)C)c(O)ccc3nc2-1.Cl [Topotecan HCl] + CN(C)C/C=C/C(=O)Nc1cc2c(Nc3ccc(F)c(Cl)c3)ncnc2cc1O[C@H]1CCOC1 [Afatinib],66.5
2,Cc1c(-c2ccc(O)cc2)n(Cc2ccc(OCCN3CCCCCC3)cc2)c2ccc(O)cc12.Cl [Bazedoxifene HCl] + CN(C)C/C=C/C(=O)Nc1cc2c(Nc3ccc(F)c(Cl)c3)ncnc2cc1O[C@H]1CCOC1 [Afatinib],69.7
3,CC(C)C(=O)OCC(=O)[C@@]12O[C@H](C3CCCCC3)O[C@@H]1C[C@H]1[C@@H]3CCC4=CC(=O)C=C[C@]4(C)[C@H]3[C@@H](O)C[C@@]12C [Ciclesonide] + CN(C)C/C=C/C(=O)Nc1cc2c(Nc3ccc(F)c(Cl)c3)ncnc2cc1O[C@H]1CCOC1 [Afatinib],99.5
4,CC(NCCCc1cccc(C(F)(F)F)c1)c1cccc2ccccc12 (stereo not given) [Cinacalcet] + CN(C)C/C=C/C(=O)Nc1cc2c(Nc3ccc(F)c(Cl)c3)ncnc2cc1O[C@H]1CCOC1 [Afatinib],59.9
5,CC[C@@]1(O)C(=O)OCc2c1cc1n(c2=O)Cc2cc3c(CN(C)C)c(O)ccc3nc2-1 [Topotecan] + CN(C)C/C=C/C(=O)Nc1cc2c(Nc3ccc(F)c(Cl)c3)ncnc2cc1O[C@H]1CCOC1 [Afatinib],76.4
6,COc1cc2ncnc(Nc3ccc(F)c(Cl)c3)c2cc1NC(=O)C=CCN1CCCCC1 + CN(C)C/C=C/C(=O)Nc1cc2c(Nc3ccc(F)c(Cl)c3)ncnc2cc1O[C@H]1CCOC1 [Afatinib],33
7,Nc1c(CC(=O)[O-])cccc1C(=O)c1ccccc1.O.[Na+] [Amfenac Sodium Monohydrate] + CN(C)C/C=C/C(=O)Nc1cc2c(Nc3ccc(F)c(Cl)c3)ncnc2cc1O[C@H]1CCOC1 [Afatinib],76.3
8,CC1(C)Cc2c(-c3ccccc3)c(-c3ccc(Cl)cc3)c(CC(=O)O)n2C1 [Licofelone] + CN(C)C/C=C/C(=O)Nc1cc2c(Nc3ccc(F)c(Cl)c3)ncnc2cc1O[C@H]1CCOC1 [Afatinib],72.7
9,CO[C@H]1C[C@@H]2CC[C@@H](C)[C@@](O)(O2)C(=O)C(=O)N2CCCC[C@H]2C(=O)O[C@H]([C@H](C)C[C@@H]2CC[C@@H](OC(=O)C(C)(CO)CO)[C@H](OC)C2)CC(=O)[C@H](C)/C=C(\C)[C@@H](O)[C@@H](OC)C(=O)[C@H](C)C[C@H](C)/C=C/C=C/C=C/1C [Temsirolimus] + CN(C)C/C=C/C(=O)Nc1cc2c(Nc3ccc(F)c(Cl)c3)ncnc2cc1O[C@H]1CCOC1 [Afatinib],40.4
10,CCN(CC)CCNC(=O)c1c(C)[nH]c(C=C2C(=O)Nc3ccc(F)cc32)c1C.O=C(O)CC(O)C(=O)O [Sunitinib malate] + CN(C)C/C=C/C(=O)Nc1cc2c(Nc3ccc(F)c(Cl)c3)ncnc2cc1O[C@H]1CCOC1 [Afatinib],43.6
11,Cc1c(Cl)cccc1Nc1ccccc1C(=O)O [Tolfenamic Acid] + CN(C)C/C=C/C(=O)Nc1cc2c(Nc3ccc(F)c(Cl)c3)ncnc2cc1O[C@H]1CCOC1 [Afatinib],78.5
12,COC(=O)C1=C(C)NC(C)=C(C(=O)OC2CCCN(Cc3ccccc3)C2)C1c1cccc([N+](=O)[O-])c1.Cl (stereo not given) [Benidipine HCl] + CN(C)C/C=C/C(=O)Nc1cc2c(Nc3ccc(F)c(Cl)c3)ncnc2cc1O[C@H]1CCOC1 [Afatinib],79.2
13,CN1CCCC1CCOC(C)(c1ccccc1)c1ccc(Cl)cc1.O=C(O)C=CC(=O)O (stereo not given) [Clemastine Fumarate] + CN(C)C/C=C/C(=O)Nc1cc2c(Nc3ccc(F)c(Cl)c3)ncnc2cc1O[C@H]1CCOC1 [Afatinib],65.2
14,CCOC(=O)c1c(CSc2ccccc2)n(C)c2cc(Br)c(O)c(CN(C)C)c12.Cl [Arbidol HCl] + CN(C)C/C=C/C(=O)Nc1cc2c(Nc3ccc(F)c(Cl)c3)ncnc2cc1O[C@H]1CCOC1 [Afatinib],53
15,CC1(C)CCC(c2ccc(Cl)cc2)=C(CN2CCN(c3ccc(C(=O)NS(=O)(=O)c4ccc(NC(CCN5CCOCC5)CSc5ccccc5)c(S(=O)(=O)C(F)(F)F)c4)cc3)CC2)C1 (stereo not given) [ABT-263 (Navitoclax)] + CN(C)C/C=C/C(=O)Nc1cc2c(Nc3ccc(F)c(Cl)c3)ncnc2cc1O[C@H]1CCOC1 [Afatinib],38
16,Cl.Cl.Fc1ccc(C(c2ccc(F)cc2)N2CCN(CC=Cc3ccccc3)CC2)cc1 [Flunarizine 2HCl] + CN(C)C/C=C/C(=O)Nc1cc2c(Nc3ccc(F)c(Cl)c3)ncnc2cc1O[C@H]1CCOC1 [Afatinib],77
17,CNC(=O)c1cc(Oc2ccc(NC(=O)Nc3ccc(Cl)c(C(F)(F)F)c3)c(F)c2)ccn1.Cl [Regorafenib hydrochloride] + CN(C)C/C=C/C(=O)Nc1cc2c(Nc3ccc(F)c(Cl)c3)ncnc2cc1O[C@H]1CCOC1 [Afatinib],53.3
18,COc1ncc(-c2ccc3nccc(-c4ccnnc4)c3c2)cc1NS(=O)(=O)c1ccc(F)cc1F + CN(C)C/C=C/C(=O)Nc1cc2c(Nc3ccc(F)c(Cl)c3)ncnc2cc1O[C@H]1CCOC1 [Afatinib],15.8
19,COC(=O)C1=C(C)NC(C)=C(C(=O)OCCN(C)Cc2ccccc2)C1c1cccc([N+](=O)[O-])c1.Cl (stereo not given) [Nicardipine HCl] + CN(C)C/C=C/C(=O)Nc1cc2c(Nc3ccc(F)c(Cl)c3)ncnc2cc1O[C@H]1CCOC1 [Afatinib],69.6
20,CN(C)c1ccc(O)c2c1CC1CC3C(N(C)C)C(=O)C(C(N)=O)=C(O)C3(O)C(=O)C1=C2O.Cl (stereo not given) [Minocycline HCl] + CN(C)C/C=C/C(=O)Nc1cc2c(Nc3ccc(F)c(Cl)c3)ncnc2cc1O[C@H]1CCOC1 [Afatinib],75.9
